The source made the active and inactive calls. How the source made its calls: active means hit-call score of the fitted dose curve at least 0.9, where 1 is the maximum; inactive means score below 0.9.

As usually defined, the AC50 is the midpoint of the concentration-response curve, whichever way the signal moves.

Read-out in the first assay: growth arrest and DNA damage 45 (GADD45A), GADD45A (gene 1647)
Put plainly: LTEA_HepaRG_GADD45A: Life Technologies and Expression Analysis (LTEA) Assay for growth arrest and DNA damage 45 (GADD45A) using HepaRG (AID 2283458). The conditions noted are these: mRNA level, 48 h; actives raise or lower the signal. Put shortly: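 Cells plated and cultured 48 h, switched to serum-free induction medium, then dosed for 48 h (100 uM top, half-log dilutions, 0.5% DMSO). RNA was isolated and transcript measured by Fluidigm qRT-PCR.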
In the case of `COc1ccc2c(c1)c(CC(=O)O)c(C)n2C(=O)c1ccc(Cl)cc1`, the compound was called inactive. Turning to `CNCc1cc(F)ccc1Oc1ccc(Cl)c(Cl)c1`, the compound was called inactive.

For the compound `COC(=O)c1ccc(O)cc1`, the outcome was inactive. On the same count and under the same terms, then `CC1=C(/C=C/C(C)=C/C=C/C(C)=C/CO)C(C)(C)CCC1`, with “inactive”; and `CC(=O)OC/C=C(\C)CCC=C(C)C`, with “inactive”; and `OC[C@@H](O)[C@@H](O)[C@H](O)[C@H](O)CO`, with “inactive”. `NS(=O)(=O)c1cc2c(cc1Cl)NCNS2(=O)=O`: the result was inactive.

As to `COc1ccc(S(=O)(=O)N2C(=O)[C@@](c3ccccc3OC)(N3C[C@H](O)C[C@H]3C(=O)N(C)C)c3cc(Cl)ccc32)c(OC)c1`, the AC50 was 87.9 µM (active). Turning to `c1cc(-c2ccncc2)ccn1`, the compound was classed as inactive.

For `Cc1oc(-c2ccccc2)nc1CCOc1cccc2c1ccn2CCC(=O)O`, the AC50 is 75.2 µM (active).

On to `CCOC(=O)CCC(=O)OCC`, for which the call was inactive.

For `CN[C@H]1CC[C@@H](c2ccc(Cl)c(Cl)c2)c2ccc(S(N)(=O)=O)cc21`, the call was inactive. On to `NC(=O)Cn1c(=O)cc(CCN2CCN(c3nccc4sccc34)CC2)c2ccc(F)cc21`, for which the outcome was inactive. Still for that read-out and setting: then `CCCCN(CCCC)CCCC`, with “inactive”.

Read-out in a further assay: Forkhead box O3 (FOXO3), FOXO3 (gene 2309)
Put plainly: LTEA_HepaRG_FOXO3: Life Technologies and Expression Analysis (LTEA) Assay for Forkhead box O3 (FOXO3) using HepaRG (AID 2283459). As to conditions: mRNA level, 48 h; actives raise or lower the signal. The essentials: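 Differentiated human HepaRG cells in serum-free induction medium were exposed in duplicate for 48 h to eight half-log concentrations up to 100 uM in 0.5% DMSO. FOXO3 mRNA was quantified by qRT-PCR, normalized to ACTB, GAPDH and POLR2A, with bidirectional fitting versus DMSO.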
For `COc1ccc2c(c1)c(CC(=O)O)c(C)n2C(=O)c1ccc(Cl)cc1`, the compound was called inactive. On the same count and under the same terms, then `CNCc1cc(F)ccc1Oc1ccc(Cl)c(Cl)c1`, with “inactive”. As to `C[Si]1(C)O[Si](C)(C)O[Si](C)(C)O[Si](C)(C)O1`, the call was inactive. Turning to `COCCOCCOC`, the AC50 is 9.92 µM (active).

For the compound `COC(=O)c1ccc(O)cc1`, the compound was called inactive. Same read-out and setting: the value for `O=C(O)CCCCC(=O)O` was “inactive”; that for `Cc1cc(=O)[nH]c(=S)[nH]1` was “inactive”; that for `Cc1nc(-c2ccc3c(c2)CCN(CCC2CCC(NC(=O)/C=C/c4ccc(F)cc4)CC2)CC3)no1` (stereo not drawn) was “inactive”. Same read-out and setting: the value for `CC1=C(/C=C/C(C)=C/C=C/C(C)=C/CO)C(C)(C)CCC1` was “inactive”. Still for that read-out and setting: then `CC(=O)OC/C=C(\C)CCC=C(C)C`, with “inactive”; and `COc1ccc(C)cc1N`, with “inactive”.

For `OC[C@@H](O)[C@@H](O)[C@H](O)[C@H](O)CO`, the outcome was inactive. On the same count and under the same terms, the value for `NS(=O)(=O)c1cc2c(cc1Cl)NCNS2(=O)=O` was “inactive”; that for `NCCO` was “inactive”.

As to `COc1ccc(S(=O)(=O)N2C(=O)[C@@](c3ccccc3OC)(N3C[C@H](O)C[C@H]3C(=O)N(C)C)c3cc(Cl)ccc32)c(OC)c1`, the compound was called inactive. The same measure, in the same setting: the value for `c1cc(-c2ccncc2)ccn1` was “inactive”; that for `Cc1nc(C)nc(N2C[C@@H](C)N(c3ccnc([C@@H](C)O)n3)[C@@H](C)C2)n1` was “inactive”; that for `Cc1cccc([N+](=O)[O-])c1C` was “inactive”. Turning to `Cc1oc(-c2ccccc2)nc1CCOc1cccc2c1ccn2CCC(=O)O`, the compound was classed as inactive. On the same count and under the same terms, the value for `CCOC(=O)CCC(=O)OCC` was “inactive”; that for `CN[C@H]1CC[C@@H](c2ccc(Cl)c(Cl)c2)c2ccc(S(N)(=O)=O)cc21` was “inactive”. Take `NC(=O)Cn1c(=O)cc(CCN2CCN(c3nccc4sccc34)CC2)c2ccc(F)cc21`: the compound was called inactive. On the same count and under the same terms, then `CCCCCC(=O)O`, with “inactive”. Still for that read-out and setting: then `Cc1ccc(C)c(O)c1C`, with “inactive”; and `CC=Cc1ccc(O)c(OC)c1`, with “inactive”; and `CCCCN(CCCC)CCCC`, with “inactive”. Same read-out and setting: the value for `C=CCc1ccc(O)c(OC)c1` was “inactive”. For `CCCCCCCCCCCCCO`, the compound was called inactive. The same measure, in the same setting: then `CC(CO)OC(C)CO` (stereo not drawn) (tested in a mixture with another compound), with “inactive”.

For the origin of these results see PubChem BioAssay (EPA / NIEHS).
